TDP1 inh: qHTS Assay for Inhibitors of Tyrosyl-DNA Phosphodiesterase (TDP1) | hit rate 0.28% among 350,000 | Tyrosyl-DNA phosphodiesterase 1 (Homo sapiens), Q9NUW8 | Potency, µM (doses to about 130 µM), without a hit: at the top dose activity change, negative = inhibition, most hits filed as inhibitors | recombinant TDP1, AlphaScreen DNA substrate cleavage; also: potency is read from the fitted curve at half-maximal effect; % is scaled to controls: 0 for no effect and ±100 for the full control effect; nearly all actives have a fitted effect of over 40% in size
Target sequence (Q9NUW8 whole entry, looked up): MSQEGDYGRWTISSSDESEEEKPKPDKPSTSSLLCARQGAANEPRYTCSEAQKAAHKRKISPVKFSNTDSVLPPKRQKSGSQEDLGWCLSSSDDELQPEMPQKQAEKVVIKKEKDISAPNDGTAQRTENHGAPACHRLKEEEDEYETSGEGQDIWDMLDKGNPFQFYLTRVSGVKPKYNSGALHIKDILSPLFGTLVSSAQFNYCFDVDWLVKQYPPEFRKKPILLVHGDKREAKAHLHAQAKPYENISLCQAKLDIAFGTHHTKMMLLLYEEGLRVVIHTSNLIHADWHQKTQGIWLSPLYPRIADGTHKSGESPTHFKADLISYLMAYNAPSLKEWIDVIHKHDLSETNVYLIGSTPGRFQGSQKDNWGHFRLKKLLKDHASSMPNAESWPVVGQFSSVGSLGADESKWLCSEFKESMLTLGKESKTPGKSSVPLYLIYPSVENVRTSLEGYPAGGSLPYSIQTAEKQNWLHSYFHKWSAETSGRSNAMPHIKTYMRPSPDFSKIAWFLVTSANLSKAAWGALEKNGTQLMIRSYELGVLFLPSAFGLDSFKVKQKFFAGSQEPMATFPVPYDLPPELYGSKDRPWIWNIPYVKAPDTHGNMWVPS
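Compounds were preincubated with Tdp1 (1 nM final) for 15 min at room temperature before substrate (15 nM final) started a 5 min reaction; beads (10 ug/ml final) were then added for 10 min before AlphaScreen detection.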
DT40 TDP1 no CPT: qHTS for Inhibitors of human tyrosyl-DNA phosphodiesterase 1 (TDP1): qHTS in cells in absence of CPT; DT40 Tdp1-/- hTDP1 cells, no CPT, ATP luminescence, 48 h; Potency, µM (doses to about 46.2 µM), for inactives: top-dose activity change, negative = growth inhibition, most hits filed as inhibitors; hit rate 15% among 420,000; also: potency is read from the fitted curve at half-maximal effect; % is scaled to controls: 0 for no effect and ±100 for the full control effect; nearly all actives have a fitted effect of over 55% in size
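DT40 Tdp1-/-;hTDP1 cells, no CPT (DMSO vehicle only), 400 cells/well; compounds pin-transferred; ≥48 hr, 37 °C; CellTiter-Glo 30 min RT dark, luminescence read.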
IL-1B inflam inh: qHTS for Inhibitors of Inflammasome Signaling: IL-1-beta AlphaLISA Primary Screen. THP-1 LPS/ATP IL-1B secretion, AlphaLISA, 16 h; active compounds read low. activity change, % at 57.5 µM. hit rate 4.7% among 360,000; in the data active = activity change below about -50%; inconclusive = mostly about -30% to -49%; also: % is scaled to controls: 0 for no effect and ±100 for the full control effect
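Secreted IL-1B measured by AlphaLISA bead assay after 16 h compound exposure of THP-1 cells; compounds (final up to 57.5 uM) added 1 h before LPS (250 ng/mL) and ATP (1.25 mM) stimulation; lower signal means less secretion.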
DT40 TDP1 CPT: qHTS for Inhibitors of human tyrosyl-DNA phosphodiesterase 1 (TDP1): qHTS in cells in presence of CPT; chicken DT40 Tdp1-/-;hTDP1 cells + 20 nM CPT, ATP luminescence, 48 h; Potency, µM (doses to about 46.2 µM), inactives show at the top dose activity change, negative = growth inhibition, actives largely listed as inhibitors; hit rate 12% among 420,000; also: potency is read from the fitted curve at half-maximal effect; % is scaled to controls: 0 for no effect and ±100 for the full control effect; nearly all actives have a fitted effect of over 55% in size
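Chicken DT40 Tdp1-/- cells complemented with human TDP1, 400 cells/well, exposed to compounds plus 20 nM camptothecin for at least 48 h at 37 C; viability read as ATP content by CellTiter-Glo luminescence.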
HepG2 tox: qHTS for Inhibitors of TGF-b: Cytotox Counterscreen; HepG2 CAGA-GFP viability, ATP luminescence, 18 h; Potency, µM (top dose mostly 46.1 µM), without a hit: top-dose activity change, negative = cytotoxicity, most hits filed as cytotoxic; AID 588856, 2011; hit rate 0.76% among 410,000; also: potency is read from the fitted curve at half-maximal effect
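HepG2 CAGA-GFP cells (1000/well, DMEM with 1% FBS) received compound, then TGF-beta at 500 pg/mL final, and were incubated 18 hours at 37 degrees C. Viability was read by CellTiter-Glo luminescence. Media-only wells were set as complete cell-killing and DMSO as no toxicity.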
TGFb inhibitor: qHTS for Inhibitors of TGF-b | HepG2 CAGA-GFP TGF-b/SMAD3 reporter, GFP fluorescence, 18 h; TGF-beta stimulated, 500 pg/mL final | Potency, µM (series often up to 46.1 µM), for the others: at the top dose activity, negative = inhibition, usual class: inhibitors | hit rate 1.2% among 410,000 | AID 588855, 2011; also: potency is read from the fitted curve at half-maximal effect; % is scaled to controls: 0 for no effect and ±100 for the full control effect; nearly all actives have a fitted effect of over 65% in size
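First, reporter cells (HEPG2 CAGA-GFP) rested 2 h at 37 degrees C. Next, compounds were pinned in and TGF-beta added to 500 pg/mL final. After 18 h, GFP was imaged per cell and summed per well.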
Numbers without * were called inactive; i = inactive; ? = inconclusive; . = not tested or not shown; [ ] = remark or other dose. Rows were chosen to be rich in hits. Some 19% of all compounds tested hit in one or more screens of this group. Unless noted, calls follow the shape of the dose curve; as a rule, active = well fitted curve in the direction sought with a large enough effect; inconclusive = small, poorly fitted or top-dose-only effect, or another doubt; inactive = no such curve, though single readings can be large; an effect the other way counts as inactive or inconclusive.

SMILES	TDP1 inh	DT40 TDP1 no CPT	IL-1B inflam inh	DT40 TDP1 CPT	HepG2 tox	TGFb inhibitor
Nc1nc(NCCCN2CCOCC2)nc(Nc2cccc(Cl)c2)c1[N+](=O)[O-]	8%	?	-92*	?	-20%	?
COc1cc(C(CC(=O)Nc2cc(C)ccc2C)N2Cc3ccccc3C2=O)cc(OC)c1OC (stereo unspecified)	0%	?	.	-17%	-9%	-3%
Cc1ccc(NC(=O)CSc2nc3c(c(=O)[nH]2)CN(Cc2ccccc2)CC3)cc1Cl	9%	?	.	?	-24%	-17%
NC(=O)C1CCN(C(=O)COc2ccc(S(=O)(=O)NC3CCCC3)cc2)CC1	1%	-5%	-2	10%	-5%	0%
CC(=O)Oc1cc(C(=O)OCC(=O)N2CCc3ccccc3C2)cc(OC(C)=O)c1OC(C)=O	.	5.2µM*	28	4.1µM*	-40%	-18%
NC(N)=NCc1cccc(I)c1	8%[56.1 µM]	2.9µM*	0	6.5µM*	-20%	5%
Cc1cc(C)cc(NC(=O)C(C)N2Cc3ccccc3C2=O)c1 (stereo unspecified)	1%	-35%	.	-27%	3%	14%
CCOC(=O)COc1ccc(S(=O)(=O)Nc2ccc(C)cc2)cc1	5%	-15%	-8	-3%	-39%	-38%
COc1cc(CNc2ccc3[nH]c(=O)[nH]c3c2)cc(Br)c1OCc1ccccc1F	-3%	21µM*	-60*	10µM*	-27%	0%
Cc1cc(C)c(NC(=O)CCS(=O)(=O)c2cc3c(cc2Cl)NC(=O)CO3)c(C)c1	6%	.	.	.	-8%	-10%
Cc1ccc(OCc2ccc(C(=O)N3CCOCC3)cc2)cc1C	7%	21µM*	-1	16µM*	-11%	-6%
CC(NC(=O)CSc1nc2c(c(C(F)(F)F)n1)CCc1ccccc1-2)c1ccccc1 (stereo unspecified)	3%	23µM*	-16	?	0%	-8%
CCN(C(=O)C(=O)c1c(C)[nH]c2ccccc12)c1ccccc1	.	?	.	?	-4%	-12%
CCOC(=O)c1cc(OC)c2cccc(CN3CCCC(C)(C(=O)NCCOC)C3)c2c1 (stereo unspecified)	.	6.5µM*	0	9.2µM*	-48%	-27%
CCc1cc2c(cc3c(=O)n(CC(=O)N4CCC(C)CC4)nc(CC)n32)s1	1%	?	.	16µM*	-2%	?
CCc1ccc(NC(=O)CCc2c(C)nn(-c3ccc(N4CCCC4)nn3)c2C)cc1	-10%	?	.	?	-5%	-16%
CCC[C@@H](CN1CCC[C@H]1CN1C(N)=NC[C@@H]1Cc1ccccc1)N1C[C@@H]([C@H](C)CC)N(CCCC2CCCC2)C1=N	0%	8.2µM*	-96*	10µM*	-63%	?
CCCC(c1nnnn1C1CCCC1)N1CCN(c2ccccc2F)CC1 (stereo unspecified)	-2%	23µM*	1	?	13%	?
CC(=O)N1CCN(c2ccc(NCc3ccc(F)cc3)cc2)CC1	5%	3%	14	-20%	-14%	-20%
Cc1ccc(S(=O)(=O)N2[C@H](CC(=O)c3cccs3)OC[C@@H]2C(C)C)cc1	.	18µM*	30	?	.	.
CCOc1ccc(C(=O)Nc2ccc(C(=O)N3CCOCC3)cc2)c(OCC)c1	4%	13µM*	i	?	24%	1%
Cc1ccc(NC(=O)c2cnn(-c3ccccc3)c2NC(=O)c2ccco2)cc1C	3%	-19%	3	-12%	13µM*	-2%
COc1ccc(CNC(=O)c2ccc(CNS(=O)(=O)c3ccc(F)cc3)cc2)cc1	6%	7%	.	-12%	11%	-3%
O=C(Nc1ccc(N2CCOCC2)cc1)c1cc(-c2ccncc2)nc2ccccc12	2%	?	-2	21µM*	-39%	?
COc1ccccc1-n1cnc2c(c1=O)c1nc3ccccc3nc1n2-c1ccc(C)cc1	3%	?	-1	?	19%	8%
SMILES	TDP1 inh	DT40 TDP1 no CPT	IL-1B inflam inh	DT40 TDP1 CPT	HepG2 tox	TGFb inhibitor
N#Cc1cc2c(nc1SCC(=O)Nc1sc3c(c1C#N)CCC3)CCCC2	-2%	12µM*	-60*	?	-4%	-10%
COc1cccc(/C=C/c2nc(C#N)c(NCCc3ccccc3)o2)c1	-5%	15µM*	.	?	-10%	-2%
Cc1csc2c(N3CCN(C(=S)Nc4ccc(F)cc4F)CC3)ncnc12	3%	?	-30	?	3%	-19%
C(=NNC1=NCCN1)c1ccnc2ccccc12	.	?	-103*	-4%	-3%	12%
COc1ccc(CN2C(=O)C(C)N(C(=O)c3c(F)cccc3F)c3ccccc32)cc1 (stereo unspecified)	.	8.2µM*	8	13µM*	-18%	-16%
Cn1nnnc1SCCCNCc1cc(Cl)ccc1OCc1ccc(F)cc1	1%	?	.	?	-38%	?
CCOC(=O)c1c(S(=O)(=O)NCC(=O)Nc2ccc(C(C)=O)cc2)c(C)n(C)c1C	-2%	-18%	.	-25%	-17%	?
CCn1c(Cl)c(C=O)s/c1=N\S(=O)(=O)c1ccccc1	0%	0.37µM*	-3	0.82µM*	8.9µM*	3.5µM*
COc1cccc(Cn2c(=O)n(-c3ccccc3C)c(=O)c3c2c2cc(C)ccc2n3C)c1	0%	13µM*	.	18µM*	-4%	-28%
CCOc1ccccc1NC(=O)CSc1nc2c(c(=O)n1C)SC(C)C2 (stereo unspecified)	7%	?	-14	?	-18%	-2%
C=CCOc1cccc(C(=O)Nc2ncn[nH]2)c1	3%	1%	5	-9%	17%	21%
COc1ccc(NC(=O)c2cc3ccccc3cc2O)cc1	.	?	-99*	?	-71%	?
Cc1cccc(C)c1Nc1c(-c2ccccc2F)nc2cccc(C)n12	7%	-78%	.	10µM*	-35%	?
COC(=O)c1ccc(NC(=O)Cc2coc3cc(C)ccc23)cc1	1%	?	.	?	-1%	-8%

Source: PubChem BioAssay (National Center for Advancing Translational Sciences (NCATS))
